Test system: Noggin (protein binding on small-molecule microarray)
Test: Noggin binders on small-molecule microarray, primary screen, biochemical, 635/667 nm fluorescence (AID 1095);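 note: score merges 667 nm feature fluorescence with signal to noise over triplicate slides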
Conditions: 635 nm fluorescence, higher = more signal

Which composite z-score does the source give for `COc1ccc([Si](C)(C)[C@@H]2[C@@H](CC(=O)N(CCO)Cc3ccccc3)O[C@]3(C(=O)N(Cc4cccc(N5CCC5=O)c4)c4ccccc43)[C@H]2C)cc1` here?
The composite z-score was 1.33.

Which composite z-score does the source give for `CN(C)CCCC[C@@H]1NC(=O)[C@@H]2C[C@H](C(=O)O)[C@H](c3ccc(O)cc3)N2C1=O` here?
The composite z-score was 1.01.

How did the composite z-score turn out when `CCOC(=O)C1=CCC(c2cccc3ccccc23)N(S(=O)(=O)c2ccc(C)cc2)C1` (stereo unspecified) was run?
The composite z-score was -0.375.

With `CO[C@@H]1COC(=O)CC=C[C@@H](C)[C@H](OC)COC(=O)CC=C[C@H]1C` as the compound, how does the composite z-score read?
Its composite z-score is 1.71.

Which composite z-score does the source give for `C=C(COC)/C(=C/C[C@H](OC(C)=O)c1ccc(OCCO)cc1)c1cnc2ccccc2c1` here?
The composite z-score was 0.935.

With `CO[C@H]1O[C@H](CO)[C@@H](OC(=O)Nc2ccc(Oc3ccccc3)cc2)[C@H](OC(=O)Nc2ccccc2-c2ccccc2)[C@H]1OC(=O)Nc1ccccc1-c1ccccc1` as the compound, how does the composite z-score read?
Its composite z-score is 1.23.

Which composite z-score does the source give for `CCC1=C2CN(Cc3ccccc3Br)[C@@H]([C@@H](O)Cc3ccccc3)C2C=CCC1` (stereo partly specified) here?
The composite z-score was 0.515.

For `[N-]=[N+]=NCc1ccccc1C[C@@]1(C(=O)N2CCOCC2)N=C(c2ccc(OCCCO)cc2)O[C@@H]1c1ccccc1N=[N+]=[N-]`, which composite z-score is on record?
Its composite z-score is 0.41.

How did the composite z-score turn out when `C=CC(=O)O[C@@H](Cc1ccccc1)[C@H]1C2C=CCCC=C2CN1Cc1cccc(Cl)c1` (stereo partly specified) was run?
Its composite z-score is -0.551.

Which composite z-score does the source give for `NC(=O)[C@H]1[C@@H]2C(=O)O[C@@H](c3ccccc3)[C@@H](c3ccccc3)N2[C@@H](c2ccc(O)cc2)[C@]12C(=O)Nc1ccc(C#CCCO)cc12` here?
The composite z-score was -1.02.

Which composite z-score does the source give for `NC(=O)NCC#Cc1ccc2c(c1)[C@]1(C(=O)N2)[C@H](C(N)=O)[C@H]2C(=O)O[C@H](c3ccccc3)[C@H](c3ccccc3)N2[C@@H]1c1ccccc1OCCO` here?
Its composite z-score is 0.546.

For `C=CC[C@]1(C(N)=O)N=C(c2ccc(OCCCO)cc2)O[C@H]1c1ccccc1CN=[N+]=[N-]`, which composite z-score is on record?
Its composite z-score is 0.126.

How did the composite z-score turn out when `C[N+](C)(C)CCCCNC(=O)[C@@H]1C[C@@H]2C(=O)N3CCC[C@H]3C(=O)N2[C@@H]1c1cccc(OCCO)c1` was run?
Its composite z-score is 1.64.

`O=C1O[C@H](c2ccccc2)[C@H](c2ccccc2)N2[C@H]1[C@@H](C(=O)Nc1nc3ccccc3s1)[C@]1(C(=O)Nc3ccc(C#CC4(O)CCCCCC4)cc31)[C@H]2c1ccc(O)cc1` was tested. Which composite z-score did it give?
The composite z-score was 1.59.

How did the composite z-score turn out when `COc1ccc(C(O)C2C=CC3C(=O)N(C)C(=O)C3N2N2CCCCC2)cc1OCc1ccccc1` (stereo unspecified) was run?
Its composite z-score is -0.171.

With `CC1=C([C@H](O)CCc2ccccc2)[C@H](CO)[C@@H]2C(=O)N(Cc3ccccc3)C(=O)[C@@H]2C1` as the compound, how does the composite z-score read?
The composite z-score was 0.932.

Which composite z-score does the source give for `C=C[C@H](OC)[C@@H](OC(=O)Nc1ccc(SC)cc1)c1ccc(OC)c(O)c1` here?
The composite z-score was -0.878.

Which composite z-score does the source give for `CC(C)(C)OC(=O)CC[C@@]1(C(=O)NCc2ccccc2)N=C(c2ccc(OCCCO)cc2)O[C@@H]1c1ccccc1` here?
Its composite z-score is -0.0633.

Which composite z-score does the source give for `O=C1c2ccccc2[C@](Cc2ccccc2I)(C(=O)NCC(F)(F)F)[C@H](c2ccc(CO)cc2)N1Cc1ccccc1C(F)(F)F` here?
Its composite z-score is -0.11.

`C=CCC(OC(C)=O)[C@@H]1[C@@H](N(Cc2cccc3ccccc23)C(=O)Cc2ccc(F)cc2)c2cc(OCCCO)ccc2N1C(=O)Cc1ccc2ccccc2c1` (stereo partly specified) was tested. Which composite z-score did it give?
Its composite z-score is -0.594.

How did the composite z-score turn out when `C=CCN1C(=O)[C@@]2(Cc3ccccc3)N=C(c3ccc(OCCCO)cc3)O[C@H]2c2ccccc21` was run?
The composite z-score was 0.293.

`Cc1ccc(N2C(=O)c3ccccc3[C@@H](C(=O)NCc3ccccc3)[C@@H]2c2ccc(CO)cc2)nc1` was tested. Which composite z-score did it give?
The composite z-score was 0.0163.

For `CO[C@H]1COC(=O)[C@H](C)COC(=O)[C@H](Cc2ccccc2)NC(=O)CC=C[C@H]1C`, which composite z-score is on record?
Its composite z-score is 0.952.

With `CN(C)CCCC[C@@H]1NC(=O)[C@@H]2C[C@H](C(=O)NCCCCCNC(=O)CS)[C@H](c3ccc(O)cc3)N2C1=O` as the compound, how does the composite z-score read?
The composite z-score was 1.88.

Which composite z-score does the source give for `O=C1O[C@H](c2ccccc2)[C@H](c2ccccc2)N2[C@H]1[C@@H](C(=O)NC[C@H](O)c1ccccc1)[C@]1(C(=O)Nc3ccc(C#CC4=CCCCC4)cc31)[C@H]2c1ccc(OCCO)cc1` here?
Its composite z-score is 0.691.

Biological target: Neurogenic locus notch homolog protein 3 (Homo sapiens) (UniProt Q9UM47)
Sequence (Q9UM47 whole entry, looked up): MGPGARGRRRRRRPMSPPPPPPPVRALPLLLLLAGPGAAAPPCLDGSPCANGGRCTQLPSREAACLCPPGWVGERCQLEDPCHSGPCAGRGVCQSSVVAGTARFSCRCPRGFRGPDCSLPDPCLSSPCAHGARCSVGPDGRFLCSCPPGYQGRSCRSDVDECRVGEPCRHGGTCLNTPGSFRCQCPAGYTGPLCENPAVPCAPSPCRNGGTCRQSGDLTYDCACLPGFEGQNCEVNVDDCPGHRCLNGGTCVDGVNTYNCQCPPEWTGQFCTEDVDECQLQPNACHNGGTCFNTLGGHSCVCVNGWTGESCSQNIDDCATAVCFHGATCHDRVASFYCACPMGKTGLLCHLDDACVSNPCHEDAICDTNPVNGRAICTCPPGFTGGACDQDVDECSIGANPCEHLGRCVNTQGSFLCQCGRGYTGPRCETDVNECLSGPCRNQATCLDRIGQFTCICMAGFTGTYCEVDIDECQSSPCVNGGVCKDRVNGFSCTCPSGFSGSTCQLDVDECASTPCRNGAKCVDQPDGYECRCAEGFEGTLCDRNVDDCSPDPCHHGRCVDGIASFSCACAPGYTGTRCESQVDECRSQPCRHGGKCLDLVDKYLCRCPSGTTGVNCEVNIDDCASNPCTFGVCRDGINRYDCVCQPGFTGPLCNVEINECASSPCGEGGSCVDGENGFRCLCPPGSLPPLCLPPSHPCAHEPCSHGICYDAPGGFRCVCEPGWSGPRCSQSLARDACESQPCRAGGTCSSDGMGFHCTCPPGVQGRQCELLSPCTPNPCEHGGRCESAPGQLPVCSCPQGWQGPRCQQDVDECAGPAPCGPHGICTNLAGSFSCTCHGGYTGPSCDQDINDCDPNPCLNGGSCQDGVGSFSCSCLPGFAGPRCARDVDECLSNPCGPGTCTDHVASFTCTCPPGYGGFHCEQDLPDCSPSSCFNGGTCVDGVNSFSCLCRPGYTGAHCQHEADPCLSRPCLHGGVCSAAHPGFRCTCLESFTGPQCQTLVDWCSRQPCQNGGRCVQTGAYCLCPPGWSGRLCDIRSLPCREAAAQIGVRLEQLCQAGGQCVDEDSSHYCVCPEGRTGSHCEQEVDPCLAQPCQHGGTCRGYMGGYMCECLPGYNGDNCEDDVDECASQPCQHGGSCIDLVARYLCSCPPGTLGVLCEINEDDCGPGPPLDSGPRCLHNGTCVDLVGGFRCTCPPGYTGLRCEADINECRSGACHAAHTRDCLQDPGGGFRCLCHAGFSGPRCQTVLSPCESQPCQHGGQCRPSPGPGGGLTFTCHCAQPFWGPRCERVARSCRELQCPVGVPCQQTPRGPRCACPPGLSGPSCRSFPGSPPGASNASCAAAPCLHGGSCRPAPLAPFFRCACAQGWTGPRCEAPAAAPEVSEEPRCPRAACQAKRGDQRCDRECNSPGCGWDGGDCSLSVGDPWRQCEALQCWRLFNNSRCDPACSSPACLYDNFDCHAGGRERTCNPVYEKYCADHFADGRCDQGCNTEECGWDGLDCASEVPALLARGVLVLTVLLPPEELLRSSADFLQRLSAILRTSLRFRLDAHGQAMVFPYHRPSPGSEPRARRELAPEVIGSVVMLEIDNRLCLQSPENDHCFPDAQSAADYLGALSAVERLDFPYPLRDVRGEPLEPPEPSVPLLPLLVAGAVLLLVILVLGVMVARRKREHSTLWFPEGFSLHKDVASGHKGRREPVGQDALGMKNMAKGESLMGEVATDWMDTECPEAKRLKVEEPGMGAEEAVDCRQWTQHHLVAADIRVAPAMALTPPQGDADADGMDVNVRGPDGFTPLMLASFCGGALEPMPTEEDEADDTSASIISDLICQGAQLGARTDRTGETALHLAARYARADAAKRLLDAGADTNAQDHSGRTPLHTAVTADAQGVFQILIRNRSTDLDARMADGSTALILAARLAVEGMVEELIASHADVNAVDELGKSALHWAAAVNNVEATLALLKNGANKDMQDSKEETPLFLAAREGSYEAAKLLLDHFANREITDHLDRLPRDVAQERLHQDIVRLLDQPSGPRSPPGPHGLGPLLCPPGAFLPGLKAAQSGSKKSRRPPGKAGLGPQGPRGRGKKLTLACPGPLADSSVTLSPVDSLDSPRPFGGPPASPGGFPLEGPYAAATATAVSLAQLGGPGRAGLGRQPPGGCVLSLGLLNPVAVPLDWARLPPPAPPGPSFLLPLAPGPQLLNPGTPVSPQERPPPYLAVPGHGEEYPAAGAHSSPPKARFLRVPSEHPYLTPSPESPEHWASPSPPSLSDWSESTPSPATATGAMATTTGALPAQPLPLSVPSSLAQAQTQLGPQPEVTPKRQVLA
Test: NOTCH3 binders on small-molecule microarray, primary screen, biochemical, 635/667 nm fluorescence (AID 1096)
Conditions: NOTCH3 binding, 635 nm fluorescence, higher = more signal

How did the composite z-score turn out when `CCOC(=O)C[C@H]1[C@H](OC(=O)Cc2ccc3c(c2)OCO3)[C@@H](NC(=O)c2ccc3ccccc3c2)c2cc(OCCCO)ccc2N1C(=O)Cc1ccc(OC)cc1` was run?
The composite z-score was 0.719.

`O=C(NCc1ccccc1)c1ccc(Br)cc1[N+](=O)[O-]` was tested. Which composite z-score did it give?
The composite z-score was 0.338.

With `CC(C)(C)OC(=O)CC[C@]1(C(=O)N2CCCCC2)N=C(c2ccc(OCCCO)cc2)O[C@H]1c1ccccc1` as the compound, how does the composite z-score read?
The composite z-score was 1.15.

Which composite z-score does the source give for `C=CCNC(=O)[C@@H]1[C@H]2C(=O)O[C@H](c3ccccc3)[C@H](c3ccccc3)N2[C@H](c2ccc(OCCO)cc2)[C@@]12C(=O)N(C(=O)OCCOC)c1ccc(C#CC3(O)CCCCCC3)cc12` here?
Its composite z-score is 0.955.

`CCCC=C(CCC)[C@@H](NS(=O)(=O)c1ccc(C(F)(F)F)cc1)c1ccc(-c2ccccc2)cc1` was tested. Which composite z-score did it give?
The composite z-score was 0.762.

With `NC(=O)NCC#Cc1ccc2c(c1)[C@]1(C(=O)N2)[C@H](C(=O)N2CCCCCCC2)[C@H]2C(=O)O[C@H](c3ccccc3)[C@H](c3ccccc3)N2[C@@H]1c1ccccc1OCCO` as the compound, how does the composite z-score read?
Its composite z-score is 1.05.

For `C=C[C@H](OC)[C@@H](OC(=O)Nc1ccc(SC)cc1)c1ccc(O)c(F)c1`, which composite z-score is on record?
Its composite z-score is 0.134.

`CO[C@H]1COC(=O)CC=C[C@H](C)COC(=O)[C@@H](OCc2ccccc2)C=C[C@@H]1C` was tested. Which composite z-score did it give?
Its composite z-score is -0.532.

For `CC(C)C[C@@H]1NC(=O)[C@H]2C[C@@H](C(=O)NCCCCCC[N+](C)(C)C)[C@@H](c3ccc(O)cc3)N2C1=O`, which composite z-score is on record?
The composite z-score was 0.275.

With `CO[C@H]1COC(=O)[C@@H](C)NC(=O)CC=C[C@@H](C)[C@H](OC)COC(=O)CC=C[C@@H]1C` as the compound, how does the composite z-score read?
Its composite z-score is 0.134.

Which composite z-score does the source give for `C=CC[C@@]12N=C(c3ccc(OCCCO)cc3)O[C@@H]1c1ccccc1CN(Cc1ccccc1)C2=O` here?
The composite z-score was 0.7.

For `COc1ccc([Si](C)(C)[C@@H]2[C@@H](CC(=O)N(CCO)Cc3ccccc3)O[C@]3(C(=O)N(Cc4cccc(N5CCC5=O)c4)c4ccccc43)[C@H]2C)cc1`, which composite z-score is on record?
Its composite z-score is 0.941.

For `CN(C)CCCC[C@@H]1NC(=O)[C@@H]2C[C@H](C(=O)O)[C@H](c3ccc(O)cc3)N2C1=O`, which composite z-score is on record?
Its composite z-score is 0.385.

Which composite z-score does the source give for `CCOC(=O)C1=CCC(c2cccc3ccccc23)N(S(=O)(=O)c2ccc(C)cc2)C1` (stereo unspecified) here?
Its composite z-score is 0.976.

Which composite z-score does the source give for `CO[C@@H]1COC(=O)CC=C[C@@H](C)[C@H](OC)COC(=O)CC=C[C@H]1C` here?
The composite z-score was -0.801.

Which composite z-score does the source give for `C=C(COC)/C(=C/C[C@H](OC(C)=O)c1ccc(OCCO)cc1)c1cnc2ccccc2c1` here?
Its composite z-score is 1.1.

Which composite z-score does the source give for `CO[C@H]1O[C@H](CO)[C@@H](OC(=O)Nc2ccc(Oc3ccccc3)cc2)[C@H](OC(=O)Nc2ccccc2-c2ccccc2)[C@H]1OC(=O)Nc1ccccc1-c1ccccc1` here?
The composite z-score was 1.06.

How did the composite z-score turn out when `CCC1=C2CN(Cc3ccccc3Br)[C@@H]([C@@H](O)Cc3ccccc3)C2C=CCC1` (stereo partly specified) was run?
Its composite z-score is 1.05.

Which composite z-score does the source give for `[N-]=[N+]=NCc1ccccc1C[C@@]1(C(=O)N2CCOCC2)N=C(c2ccc(OCCCO)cc2)O[C@@H]1c1ccccc1N=[N+]=[N-]` here?
The composite z-score was 1.08.

Which composite z-score does the source give for `C=CC(=O)O[C@@H](Cc1ccccc1)[C@H]1C2C=CCCC=C2CN1Cc1cccc(Cl)c1` (stereo partly specified) here?
The composite z-score was -1.53.

`NC(=O)[C@H]1[C@@H]2C(=O)O[C@@H](c3ccccc3)[C@@H](c3ccccc3)N2[C@@H](c2ccc(O)cc2)[C@]12C(=O)Nc1ccc(C#CCCO)cc12` was tested. Which composite z-score did it give?
Its composite z-score is -0.714.

With `NC(=O)NCC#Cc1ccc2c(c1)[C@]1(C(=O)N2)[C@H](C(N)=O)[C@H]2C(=O)O[C@H](c3ccccc3)[C@H](c3ccccc3)N2[C@@H]1c1ccccc1OCCO` as the compound, how does the composite z-score read?
Its composite z-score is 1.11.

For `C=CC[C@]1(C(N)=O)N=C(c2ccc(OCCCO)cc2)O[C@H]1c1ccccc1CN=[N+]=[N-]`, which composite z-score is on record?
Its composite z-score is -0.907.

How did the composite z-score turn out when `C[N+](C)(C)CCCCNC(=O)[C@@H]1C[C@@H]2C(=O)N3CCC[C@H]3C(=O)N2[C@@H]1c1cccc(OCCO)c1` was run?
The composite z-score was 0.751.

`O=C1O[C@H](c2ccccc2)[C@H](c2ccccc2)N2[C@H]1[C@@H](C(=O)Nc1nc3ccccc3s1)[C@]1(C(=O)Nc3ccc(C#CC4(O)CCCCCC4)cc31)[C@H]2c1ccc(O)cc1` was tested. Which composite z-score did it give?
Its composite z-score is 1.09.

How did the composite z-score turn out when `COc1ccc(C(O)C2C=CC3C(=O)N(C)C(=O)C3N2N2CCCCC2)cc1OCc1ccccc1` (stereo unspecified) was run?
Its composite z-score is 1.12.

For `CC1=C([C@H](O)CCc2ccccc2)[C@H](CO)[C@@H]2C(=O)N(Cc3ccccc3)C(=O)[C@@H]2C1`, which composite z-score is on record?
The composite z-score was 0.497.

How did the composite z-score turn out when `C=C[C@H](OC)[C@@H](OC(=O)Nc1ccc(SC)cc1)c1ccc(OC)c(O)c1` was run?
Its composite z-score is -0.321.

Which composite z-score does the source give for `CC(C)(C)OC(=O)CC[C@@]1(C(=O)NCc2ccccc2)N=C(c2ccc(OCCCO)cc2)O[C@@H]1c1ccccc1` here?
Its composite z-score is 1.1.

`O=C1c2ccccc2[C@](Cc2ccccc2I)(C(=O)NCC(F)(F)F)[C@H](c2ccc(CO)cc2)N1Cc1ccccc1C(F)(F)F` was tested. Which composite z-score did it give?
Its composite z-score is 1.02.

How did the composite z-score turn out when `C=CCC(OC(C)=O)[C@@H]1[C@@H](N(Cc2cccc3ccccc23)C(=O)Cc2ccc(F)cc2)c2cc(OCCCO)ccc2N1C(=O)Cc1ccc2ccccc2c1` (stereo partly specified) was run?
Its composite z-score is -0.0809.

How did the composite z-score turn out when `C=CCN1C(=O)[C@@]2(Cc3ccccc3)N=C(c3ccc(OCCCO)cc3)O[C@H]2c2ccccc21` was run?
Its composite z-score is 1.08.

For `Cc1ccc(N2C(=O)c3ccccc3[C@@H](C(=O)NCc3ccccc3)[C@@H]2c2ccc(CO)cc2)nc1`, which composite z-score is on record?
The composite z-score was -0.763.

With `CO[C@H]1COC(=O)[C@H](C)COC(=O)[C@H](Cc2ccccc2)NC(=O)CC=C[C@H]1C` as the compound, how does the composite z-score read?
The composite z-score was -0.447.

Which composite z-score does the source give for `CN(C)CCCC[C@@H]1NC(=O)[C@@H]2C[C@H](C(=O)NCCCCCNC(=O)CS)[C@H](c3ccc(O)cc3)N2C1=O` here?
The composite z-score was 0.208.

How did the composite z-score turn out when `O=C1O[C@H](c2ccccc2)[C@H](c2ccccc2)N2[C@H]1[C@@H](C(=O)NC[C@H](O)c1ccccc1)[C@]1(C(=O)Nc3ccc(C#CC4=CCCCC4)cc31)[C@H]2c1ccc(OCCO)cc1` was run?
Its composite z-score is 1.11.

From PubChem BioAssay
